Calls of active or inactive are those of the source. Rule as the data show it: active = activation above about 85%; inactive = the rest.
Target: Peroxisome proliferator-activated receptor gamma (Homo sapiens) (UniProt P37231)
Experiment: partial agonism at human PPARgamma receptor – cell-based, luciferase reporter, luminescence, primary screen (AID 504452);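 also: Cos-1 cells carrying PPARgamma and a response element luciferase reporter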
Conditions: cell-based PPARg luciferase reporter, at 5 µM, stronger effect = higher value; activation (% of full agonist control): measured here: relative to full agonist control

Chain of Peroxisome proliferator-activated receptor gamma (Homo sapiens) (P37231 whole entry, looked up): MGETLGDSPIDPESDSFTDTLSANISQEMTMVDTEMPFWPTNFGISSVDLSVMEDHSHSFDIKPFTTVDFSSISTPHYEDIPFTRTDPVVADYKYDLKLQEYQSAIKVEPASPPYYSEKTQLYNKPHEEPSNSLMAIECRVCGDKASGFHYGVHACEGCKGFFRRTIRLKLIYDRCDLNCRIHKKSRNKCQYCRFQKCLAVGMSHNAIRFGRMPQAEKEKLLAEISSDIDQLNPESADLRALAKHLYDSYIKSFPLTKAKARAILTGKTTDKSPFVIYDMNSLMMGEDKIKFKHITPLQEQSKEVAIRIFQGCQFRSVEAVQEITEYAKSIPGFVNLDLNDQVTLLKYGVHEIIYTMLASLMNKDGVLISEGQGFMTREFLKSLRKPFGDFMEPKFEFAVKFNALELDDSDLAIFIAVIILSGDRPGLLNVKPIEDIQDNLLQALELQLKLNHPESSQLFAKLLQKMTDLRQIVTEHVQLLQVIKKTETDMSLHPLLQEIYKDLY

SMILES	activation (% of full agonist control) [%]	activation (% of partial agonist control)
Cc1ccc2nc(N3C(=O)C(O)=C(C(=O)c4ccc(C)o4)C3c3ccco3)sc2c1 (stereo unspecified)	45.8	101% (active)
COc1ccc(NC(=O)CC2C(=O)Nc3ccccc3N2CC(=O)N2CCCC2)cc1 (stereo unspecified)	30.4	67.3% (inactive)
Cc1nc2ccccn2c1/C(O)=C1\C(=O)C(=O)N(CCN2CCOCC2)C1c1ccncc1 (stereo unspecified)	26.2	58.1% (inactive)
COc1ccc(S(=O)(=O)N2CCCCC2)cc1NC(=O)C1CSC2(C)CCC(=O)N12 (stereo unspecified)	40.2	89% (active)
O=C(OCC1OC(Oc2ccc(O)cc2)C(O)C(O)C1O)c1ccccc1 (stereo unspecified)	9.83	21.8% (inactive)
N#C/C(=C\c1ccc(OCCN2CCOCC2)cc1)C(=O)Nc1ccc(S(N)(=O)=O)cc1	36.8	81.4% (inactive)
O=c1[nH]c2cc3c(cc2cc1CN(Cc1ccccc1)Cc1nnnn1Cc1ccco1)OCCO3	35.1	77.6% (inactive)
O=C(Nc1c(C(=O)Nc2ccc3c(c2)OCCO3)cnn1-c1ccccc1Cl)c1ccco1	47.5	105% (active)
O=C(CC(C(=O)N1CCc2ccccc21)n1ccnc1)NCc1ccccc1 (stereo unspecified)	14.1	31.2% (inactive)
O=C(Cn1nc(Cc2ccncc2)c2ccccc2c1=O)N1CCN(C(=O)c2ccco2)CC1	36.2	80.2% (inactive)
COC(=O)c1sc(N2C(=O)C(=O)/C(=C(/O)c3ccc(C)cc3)C2c2ccco2)nc1C (stereo unspecified)	37.7	83.5% (inactive)
O=C(NC(Cc1ccccc1)C(=O)N1CCN(c2ccccc2O)CC1)c1ccccc1 (stereo unspecified)	40.7	90.2% (active)
Cc1nn(CC(=O)N2CCC(N3CCCCC3)CC2)c(=O)c2c1sc1ccccc12	27.9	61.8% (inactive)
O=C(NC(Cc1ccccc1)C(=O)O)/C(=C/c1ccc(Cl)cc1)NC(=O)c1ccco1 (stereo unspecified)	24.4	54% (inactive)
Cc1ccc2nc(N3C(=O)C(O)=C(C(=O)c4ccco4)C3c3cccc(O)c3)sc2c1 (stereo unspecified)	46.7	103% (active)
CC(=O)N1CCN(C(=O)c2ccccc2NS(=O)(=O)c2ccc(F)cc2)CC1	30.5	67.6% (inactive)
OCCC1CN(Cc2cccn2-c2cccnc2)CCN1Cc1ccc(F)cc1 (stereo unspecified)	29.8	66% (inactive)

SMILES	activation (% of full agonist control) [%]	activation (% of partial agonist control)
Cn1nc(-c2ccccc2)c(CO)c1Oc1cccc(C(F)(F)F)c1	30.3	67% (inactive)
S=C(NCCc1ccccc1)N1CCn2cccc2C1c1ccncc1 (stereo unspecified)	44.2	97.9% (active)
COc1ccccc1N1C(=O)C2C(c3ccc(F)cc3)NN(C(=O)c3ccc(C)cc3)C2C1=O (stereo unspecified)	30.1	66.5% (inactive)
Cc1cc(C)c2nc(N3C(=O)C(O)=C(C(=O)c4ccco4)C3c3cccc(O)c3)sc2c1 (stereo unspecified)	29	64.1% (inactive)
COc1ccc(/C(O)=C2/C(=O)C(=O)N(Cc3ccco3)C2c2cccs2)cc1 (stereo unspecified)	32.1	71.1% (inactive)
Cc1nn(Cc2cccc(C(=O)Nc3ccn(Cc4ccccc4F)n3)c2)c(C)c1[N+](=O)[O-]	32.8	72.6% (inactive)
O=C(NC(Cc1ccccc1)C(=O)O)/C(=C/c1cccc([N+](=O)[O-])c1)NC(=O)c1ccco1 (stereo unspecified)	41.5	91.8% (active)
COc1ccc(CN2CCN(Cc3ccc(C)cc3)C(CCO)C2)cc1OC (stereo unspecified)	33.7	74.6% (inactive)
Cc1ccc(O)c(C(=O)c2cc(C#N)c(=O)n(C(C)c3ccccc3)c2)c1 (stereo unspecified)	33.3	73.7% (inactive)
Cc1cccc(NC(=O)CN2C(=O)/C(=C3\SC(=S)N(CC4CCCO4)C3=O)c3ccccc32)c1 (stereo unspecified)	43.3	95.8% (active)
COc1ccc(CCn2c(C)cc(C(=O)CN3C(=O)C(=O)N(C4CCCC4)C3=O)c2C)cc1OC	27.1	60% (inactive)
Cc1ccc(CN2C(=O)N/C(=C\c3cccn3-c3cccc(C(=O)O)c3)C2=O)cc1	36.9	81.8% (inactive)
CC(OC(=O)CNC(=O)c1ccc(F)cc1)C(=O)Nc1ccc(S(=O)(=O)N2CCOCC2)cc1 (stereo unspecified)	34.9	77.2% (inactive)
COc1ccc2nc(N3C(=O)C(O)=C(C(=O)c4ccco4)C3c3ccc(C)o3)sc2c1 (stereo unspecified)	41.1	91.1% (active)
CSCc1c(C(=O)Nc2ccc(N3CCOCC3)cc2)oc2ccccc12	33.5	74.2% (inactive)
COc1cccc(Cn2nc3c4cc(F)ccc4n(Cc4ccc(F)cc4)cc-3c2=O)c1	38.8	85.9% (active)
